# High-throughput results deposited in PubChem by several laboratories.
# An excerpt weighted towards active compounds, which were near 3.8% of everything screened.
# Mdm2-MdmX inh: human Mdm2/MdmX binding inhibition; O15151+Q00987; SaOS-2 split-luciferase Mdm2/MdmX complementation, luminescence; inhibition, % at 8 µM; 3% of 330,000 active;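 active means inhibition of at least 50% at 8 µM in the primary screen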
# 697 NFkB inh: inhibitors of the PMA/ionomycin-induced NF-kB reporter in 697 B cells | 697 B-cell NF-kB luciferase reporter, 16 h | inhibition, % at 4 µM | 0.33% of 330,000 active | AID 435022; in the data active means inhibition above about 35%
# A1 inh: inhibitors of the anti-apoptotic protein A1, read as caspase activation. MEF A1-2A-BIM cells, Caspase-Glo 3/7 luminescence, 3 h; percent of clofoctol response, vehicle zero. caspase activation, % (test concentration not listed). 0.066% of 330,000 active;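 active means over half of replicate activation scores above 10%, or exactly half above 10 with the replicate mean above 10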
# Beta apoptosis: blocks beta cell apoptosis | protection from apoptosis, % (concentration not given with the values) | AID 435005 | INS-1E cytokine-induced death, ATP luminescence, 48 h; percent of positive-control rescue, neutral wells zero | 0.8% of 300,000 active;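 active means Every replicate reaches about 75%, or at least half do and their mean reaches it too, limit read from the data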;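 further: 0% = cytokine-treated negative control wells and 100% = positive control rescue; higher means more ATP so stronger rescue from cytokine killing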
# Jurkat NFkB inh: lowers PMA/ionomycin-induced NF-kB signal in Jurkat cells. 0.53% of 330,000 active. AID 435003. PMA/ionomycin-induced NF-kB luciferase reporter, luminescence. inhibition, % at 4 µM; in the data active means inhibition above about 50%
# NTR1 ag: activates human neurotensin receptor 1; NTR1-U2OS beta-arrestin-GFP spot imaging, agonist mode; activation, % at 20 µM; 0.17% of 330,000 active; AID 493036;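 active means activation at or above 40% of the spot to cytoplasm intensity ratio, with at least 20 cells analyzed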;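 further: 0% = DMSO without peptide and 100% = 100 nM NTR1 peptide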
# Target sequence (P30989 whole entry, looked up): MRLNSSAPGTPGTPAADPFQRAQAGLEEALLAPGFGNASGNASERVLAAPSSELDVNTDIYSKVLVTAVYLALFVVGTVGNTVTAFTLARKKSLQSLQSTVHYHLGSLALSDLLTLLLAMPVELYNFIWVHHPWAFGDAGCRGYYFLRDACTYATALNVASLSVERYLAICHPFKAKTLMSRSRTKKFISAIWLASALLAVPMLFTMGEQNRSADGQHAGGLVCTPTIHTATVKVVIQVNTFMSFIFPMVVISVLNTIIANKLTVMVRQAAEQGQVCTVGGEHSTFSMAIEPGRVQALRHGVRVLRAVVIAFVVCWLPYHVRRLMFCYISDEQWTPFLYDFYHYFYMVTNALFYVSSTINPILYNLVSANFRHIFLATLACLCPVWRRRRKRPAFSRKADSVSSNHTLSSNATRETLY
# Mdm2-MdmX conf: human Mdm2/MdmX binding inhibition, confirmed; shares compounds with Mdm2-MdmX inh; luminescent assay; inhibition, % at 8 µM; 55% of 10,000 active; in the data active means inhibition above about 40%
# FLuc counter: full-length luciferase inhibition in Mdm2/MdmX counter-screen; SaOS-2 full-length luciferase counterscreen, luminescence; 77% of 6,200 active; shares compounds with Mdm2-MdmX inh; inhibition, % at 8 µM;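 active means mean inhibition at 8 µM reaching about 37%, which flags the compound as non-specific, limit read from the data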;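 further: p53-null SaOS-2 cells with luciferase driven by a doxycycline-inducible promoter; compound on cells about two nights before reading with doxycycline added after day one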
# Active calls of the source: *; ? = inconclusive; . = no result given.
SMILES,Mdm2-MdmX inh,697 NFkB inh,A1 inh,Beta apoptosis,Jurkat NFkB inh,NTR1 ag,Mdm2-MdmX conf,FLuc counter
CCCCC(=O)Nc1cc2nn(-c3ccc(OC)cc3)nc2cc1C,-10,-170,-1,0,-120,1,.,.
CN(C)S(=O)(=O)c1ccc(N2CCCC2)c(C(=O)N2CCC(C(N)=O)CC2)c1,-1,-21,1,-3,-11,-1,.,.
CCCCN(C(=O)c1[nH]c(C)c(C(=O)OCC)c1C)c1c(N)n(CCCC)c(=O)[nH]c1=O,24,-2,1,-1,-1,-1,.,.
COc1ccc(/C=N/NC(=O)c2cccnc2)cc1COc1ccc([N+](=O)[O-])cc1,51*,-18,0,7,48,8,37,81*
Cc1ccc(C)c(NC(=O)Cn2nnc(-c3ccc(N4CCOCC4)cc3)n2)c1,83*,-8,-1,-1,-30,0,38,83*
COc1ccc(N2CCN(C(CNC(=O)C(C)C)c3ccc4c(c3)OCO4)CC2)cc1 (centres undefined),-6,-10,-1,0,-9,-1,.,.
COc1ccc(NC(=O)CSc2ccc(-c3ccccn3)nn2)cc1OC,28,6,0,-4,2,2,.,.
Cc1cc(OCC(O)CNC(C)c2ccccc2)ccc1C(C)C (centres undefined),59*,-2,0,-3,0,22,17,.
CC(C)[C@H](NS(=O)(=O)c1ccccc1F)C(=O)OCC(=O)Nc1cccc(S(N)(=O)=O)c1,18,8,4,-9,2,-1,.,.
C=CCN1CCN(C(=O)c2oc3ccccc3c2C)CC1,-3,2,1,6,-9,3,.,.
CCCC(=O)NC(c1ccco1)c1cc(Cl)c2cccnc2c1O (centres undefined),65*,-76,0,82*,-31,-1,46*,23
O=c1c(N=Nc2ccc(O)cc2)c(-c2ccccc2)[nH]n1-c1ccc([N+](=O)[O-])cc1,100*,7,0,-9,12,0,19,.
CCCn1nc(C(=O)Nc2cccc(S(=O)(=O)N(C)c3ccccc3)c2)c2ccccc2c1=O,53*,-15,0,12,2,1,13,.
O=C(CSc1nc2ccccc2[nH]1)Nc1nc(-c2cccc(Br)c2)cs1,-13,-12,0,-4,0,30,.,.
O=C(NC1CCCCC1)C(c1cccnc1)N(C(=O)CCl)c1ccccc1Cl (centres undefined),95*,-26,0,-8,-3,-1,99*,59*
CCCSc1ccc(-c2nn(-c3ccccc3)cc2/C=C(/C#N)C(=O)N2CCOCC2)cc1,17,4,1,20,-11,4,.,.
Cc1sc2ncnc(NCc3ccccc3)c2c1C,67*,-67,-1,41,30,2,18,.
CC(=O)Nc1nc(C)c(-c2csc(Nc3ccc(O)cc3)n2)s1,66*,-20,-1,23,1,7,68*,44*
O=C(Cn1c(=O)oc2ccccc21)Nc1ccccc1C(F)(F)F,-27,-6,?,1,5,-1,.,.
COc1ccc(S(=O)(=O)N2CCCC2CNC(=O)C(=O)NCc2cccs2)cc1 (centres undefined),18,-9,0,-3,3,0,.,.
CCOC(=O)C1CCN(c2ncnc3c2cnn3-c2ccccc2)CC1,0,27,1,0,6,1,.,.
CCCCCCNC(=O)N1C/C=C\C(c2ccc(OC)cc2)N(Cc2ccc(F)cc2)C(=O)C1 (centres undefined),0,14,0,-10,6,2,.,.
Cc1cc(NC(=O)CSc2cn(CC(=O)N(C(C)C)C(C)C)c3ccccc23)no1,21,-15,1,5,16,2,.,.
CCOc1ccc(C(=O)Nc2ccc(S(=O)(=O)N3CCN(C)CC3)cc2)cc1,-5,-7,1,-3,7,2,.,.
Cc1cc(C)c(OCCCCNCc2ccccc2)c(Cl)c1,51*,-4,0,3,2,11,40*,68*
SMILES,Mdm2-MdmX inh,697 NFkB inh,A1 inh,Beta apoptosis,Jurkat NFkB inh,NTR1 ag,Mdm2-MdmX conf,FLuc counter
C/C(=N/OC(=O)c1c(-c2ccccc2Cl)noc1C)c1cnccn1,14,-12,0,-4,7,2,.,.
CCOC(=O)CCNC(=O)CCc1nnc(CCCc2ccccc2)o1,-27,-17,-1,4,-3,-1,.,.
COC(=O)c1ccc(C2c3[nH]c4ccccc4c3C[C@H]3C(=O)N(C)CC(=O)N23)cc1 (some centres undefined),3,-15,0,-8,-27,-2,.,.
COc1ccc(N2CCN(CCNC(=O)c3ccc4c(c3)[nH]c(=S)n3c5ccccc5nc43)CC2)cc1,87*,28,2,47,9,0,76*,55*
O=C(N/N=C/c1cc(Br)ccc1O)c1cccc(N2CCCC2=O)c1,54*,-38,0,56,14,1,65*,31
O=C(NC1CCCCC1)C1CCCN1S(=O)(=O)c1ccc(Cl)cc1 (centres undefined),-14,5,0,-7,-36,-1,.,.
CCOC(=O)c1c(C)oc2c(F)c(F)c(F)c(F)c2c1=O,101*,-2,0,.,-4,21,36,.
Cc1ccccc1CCN1CCCC(CN(C)C(=O)C(=O)c2ccco2)C1 (centres undefined),-29,-17,0,2,-11,0,.,.
O=C(Cn1nnc(-c2ccccc2NC(=O)c2ccco2)n1)Nc1ccccc1,76*,-1,0,-8,34,25,41*,64*
Cc1ccc(C(=O)O/N=C(\N)c2ccccn2)cc1C,82*,-162,-9,6,-13,0,70*,64*
CCOc1ccc(-n2c(C)c(C(C)=O)c3cc(O)ccc32)cc1,53*,-26,0,-8,24,2,56*,31
C/C(=N\NC(=O)c1cccc(N/N=C(\C)c2ccc([N+](=O)[O-])cc2)c1)c1ccc([N+](=O)[O-])cc1,69*,4,0,3,5,3,27,.
